From PubChem
TDP1 inh: TDP1 (human) enzyme inhibition | recombinant TDP1, AlphaScreen DNA substrate cleavage | Potency, µM (top dose mostly 130 µM), without a hit: at the top dose activity change, negative = inhibition, hits mostly inhibitors | actives 0.28% (n = 350,000); note: nearly all actives have a fitted effect of over 40% in size
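Tdp1 1 nM final; 15 min RT w/ cpd; substrate 15 nM, 5 min; beads 10 ug/ml, 10 min; AlphaScreen read. Neg ctrl: no enzyme.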
APEX1 inh: inhibitors of human APE1 endonuclease; recombinant APE1, TAMRA/BHQ-2 abasic DNA cleavage fluorescence; AID 2517; Potency, µM (doses to about 65.8 µM), for inactives: at the highest dose activity change, negative = inhibition, usual class: inhibitors; actives 0.35% (n = 350,000);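 note: plate controls were vehicle for no effect and reference inhibitor for full effect; nearly all actives have a fitted effect of over 55% in size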
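Quantitative HTS: incision of a TAMRA/BHQ-2 double-stranded substrate bearing a tetrahydrofuran abasic site by 0.75 nM APE1 raises fluorescence. Substrate 50 nM final, added after 15 min compound preincubation at room temperature; progress as third-minus-first kinetic read difference.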
BLM inh: Bloom syndrome helicase (human) inhibition; P54132; recombinant BLM DNA unwinding, fluorescence dequenching; Potency, µM (doses to about 56.1 µM), without a hit: at the highest dose activity change, negative = inhibition, usual class: inhibitors; actives 0.2% (n = 350,000); AID 2528;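 note: plate controls were vehicle for no effect and no enzyme for full effect; nearly all actives have a fitted effect of over 35% in size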
Target sequence (P54132 whole entry, looked up): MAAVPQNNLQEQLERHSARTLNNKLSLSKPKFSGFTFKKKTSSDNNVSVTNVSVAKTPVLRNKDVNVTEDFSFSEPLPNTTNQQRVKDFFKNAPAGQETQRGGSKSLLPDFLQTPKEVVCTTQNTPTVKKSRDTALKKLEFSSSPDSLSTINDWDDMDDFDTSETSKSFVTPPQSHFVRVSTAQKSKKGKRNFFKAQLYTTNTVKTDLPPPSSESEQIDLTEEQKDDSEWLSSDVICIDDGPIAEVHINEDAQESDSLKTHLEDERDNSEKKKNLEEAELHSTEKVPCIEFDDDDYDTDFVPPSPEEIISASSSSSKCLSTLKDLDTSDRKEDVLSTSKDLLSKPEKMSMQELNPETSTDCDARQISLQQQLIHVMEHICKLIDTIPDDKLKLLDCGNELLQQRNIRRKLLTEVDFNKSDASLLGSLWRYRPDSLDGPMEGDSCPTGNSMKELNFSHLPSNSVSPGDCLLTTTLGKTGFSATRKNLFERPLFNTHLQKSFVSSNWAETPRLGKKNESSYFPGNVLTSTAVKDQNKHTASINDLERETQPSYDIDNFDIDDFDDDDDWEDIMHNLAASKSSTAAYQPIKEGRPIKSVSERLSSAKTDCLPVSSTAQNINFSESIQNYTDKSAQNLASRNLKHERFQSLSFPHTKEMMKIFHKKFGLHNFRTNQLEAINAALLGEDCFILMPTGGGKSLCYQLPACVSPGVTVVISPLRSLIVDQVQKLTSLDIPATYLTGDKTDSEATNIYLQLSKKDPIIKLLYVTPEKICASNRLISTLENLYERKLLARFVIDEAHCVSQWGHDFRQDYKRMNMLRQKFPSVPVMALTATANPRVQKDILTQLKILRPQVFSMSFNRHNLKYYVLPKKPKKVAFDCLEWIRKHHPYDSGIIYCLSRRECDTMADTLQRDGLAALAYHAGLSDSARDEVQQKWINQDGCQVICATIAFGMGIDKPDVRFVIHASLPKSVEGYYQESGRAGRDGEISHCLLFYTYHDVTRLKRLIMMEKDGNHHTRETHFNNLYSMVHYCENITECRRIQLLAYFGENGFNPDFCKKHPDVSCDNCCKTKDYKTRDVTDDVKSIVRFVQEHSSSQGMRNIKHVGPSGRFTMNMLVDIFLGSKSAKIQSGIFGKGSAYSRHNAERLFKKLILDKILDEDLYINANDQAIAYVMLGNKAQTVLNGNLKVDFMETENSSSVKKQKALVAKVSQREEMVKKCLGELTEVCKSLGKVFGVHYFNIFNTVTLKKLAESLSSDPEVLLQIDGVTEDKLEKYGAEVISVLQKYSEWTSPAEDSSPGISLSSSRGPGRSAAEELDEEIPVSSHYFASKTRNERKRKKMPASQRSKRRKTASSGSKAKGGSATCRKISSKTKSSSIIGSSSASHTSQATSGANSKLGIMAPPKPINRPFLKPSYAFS
FEN1 inhibitor: human FEN1 inhibition; Recombinant FEN1 flap cleavage, fluorescence, 15 min; Potency, µM (doses to about 114 µM), for the others: at the top dose activity change, negative = inhibition, most hits filed as inhibitors; actives 0.35% (n = 390,000); AID 588795; note: nearly all actives have a fitted effect of over 65% in size
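FEN1 at 10 nM, compound pretreatment for 15 min (room temperature), 50 nM final substrate to initiate; endpoint reads at 0 and 15 min; DMSO-only plates used as vehicle background.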
RECQ1 inh-1: RECQ1 (human) helicase inhibition; AID 2549; RECQ1 DNA unwinding, red fluorescence kinetic read; Potency, µM (top dose mostly 57.3 µM), for the others: top-dose activity, negative = inhibition, actives largely listed as inhibitors; P46063; actives 0.54% (n = 240,000);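 note: plate controls were vehicle for no effect and no enzyme for full effect; nearly all actives have a fitted effect of over 30% in size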
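RECQ1T1 50 nM; forked duplex (20 bp + 30-nt ss tails) 200 nM, ATP 2 mM final; pH 8.0, 2 mM MgCl2, 2.5 ug/ml poly(dI-dC); 15 min compound preincubation; discontinuous kinetic read over 2 h at RT.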
RECQ1 inh conf: confirmation of human RECQ1 helicase inhibitors | shares compounds with RECQ1 inh-1 | RECQ1 helicase DNA unwinding, fluorescence | Potency, µM (doses to about 229 µM), for inactives: top-dose activity change, negative = inhibition, usual class: inhibitors | actives 28% (n = 610); note: nearly all actives have a fitted effect of over 45% in size
RECQ1 ADP FP: ADP displacement flagged in RECQ1 inhibitor counter-screen; shares compounds with RECQ1 inh-1; ADP fluorescence polarization displacement counterscreen; Potency, µM (highest dose often 228 µM), inactives show at the highest dose activity change, negative = inhibition, most hits filed as inhibitors; actives 27% (n = 530); note: nearly all actives have a fitted effect of over 45% in size
RECQ1 inh-2: blocks human RECQ1 DNA unwinding; shares compounds with RECQ1 inh-1; recombinant RECQ1 DNA unwinding, red fluorescence; Potency, µM (highest dose often 119 µM), without a hit: at the highest dose activity, negative = inhibition, hits mostly inhibitors; actives 15% (n = 1,100); note: nearly all actives have a fitted effect of over 50% in size
Active calls of the source: *; [ ] = remark or other dose. Shown are actives, neighbours in structure and some others; about 0.92% of the full set was active somewhere. Calls come from the whole dose curve; as a rule, active = well fitted curve in the direction sought with a large enough effect; inconclusive = small, poorly fitted or top-dose-only effect, or another doubt; inactive = no such curve, though single readings can be large; an effect the other way counts as inactive or inconclusive. Unless noted, % is set by controls: 0 for no effect and ±100 for the full control effect; potency is the fitted concentration of half-maximal effect.

For CC1(C)c2ccccc2N2CCC(=O)NC21/C=C/c1ccco1 (configuration not stated) the results were TDP1 inh 0.0%, APEX1 inh -3.1%, BLM inh -6.5%, FEN1 inhibitor -1.2%, RECQ1 inh-1 inconclusive and RECQ1 inh-2 -4.2%.
`Cc1sc(NC(=O)c2ccco2)c(C(c2cccnc2)N2CCN(c3ccc(F)cc3)CC2)c1C` (configuration not stated) gave TDP1 inh 8.7%, APEX1 inh 3.0%, BLM inh -11.8%, FEN1 inhibitor -17.1%, RECQ1 inh-1 39.8µM* and RECQ1 inh-2 inconclusive.
`O=c1c(-c2ccc([N+](=O)[O-])cc2)coc2c(O)c(O)ccc12` gave TDP1 inh 7.7%, APEX1 inh inconclusive, BLM inh -18.8%, FEN1 inhibitor inconclusive, RECQ1 inh-1 8.91µM* and RECQ1 inh-2 inconclusive.
O=S1(=O)N=C(Oc2cccc(Cl)c2)c2ccccc21 was read as TDP1 inh 0.2%.
`CC(C)c1ccc(S(=O)(=O)N2CCN(Cc3cccc(F)c3)CC2)cc1` gave TDP1 inh -0.5%, BLM inh -6.1% and FEN1 inhibitor -1.5%.
For CC(=O)Nc1ccc(S(=O)(=O)/N=C2/NC(=O)/C(=C\c3ccco3)S2)cc1 the results were TDP1 inh inconclusive, APEX1 inh inconclusive, BLM inh 0.4%, FEN1 inhibitor -31.2%, RECQ1 inh-1 inconclusive and RECQ1 inh-2 -24.4%.
For c1coc(-c2nn3c(-c4ccco4)nnc3s2)c1 the results were APEX1 inh inconclusive, BLM inh -12.1%, FEN1 inhibitor -1.7%, RECQ1 inh-1 inconclusive and RECQ1 inh-2 inconclusive.
For O=C(O)c1cccc(Cn2c(Cl)c(/C=N/NC(=O)c3cc4ccccc4cc3O)sc2=O)c1 the results were APEX1 inh inconclusive, BLM inh 8.91µM*, FEN1 inhibitor 17.8µM*, RECQ1 inh-1 4.47µM*, RECQ1 inh conf inconclusive and RECQ1 ADP FP 7.5%[91.9 µM].
For O=C(COc1cccnc1[N+](=O)[O-])c1ccc(Cl)s1 the results were TDP1 inh 1.2%, APEX1 inh inconclusive, BLM inh -24.0%, FEN1 inhibitor inconclusive, RECQ1 inh-1 inconclusive and RECQ1 inh-2 inconclusive.
Screening Cc1ccc(CNc2ncnc3ccc(-c4ccc5c(c4)OCO5)cc23)o1 returned TDP1 inh 3.2%.
`CNc1c(Cl)cc(C=O)cc1Cl` gave FEN1 inhibitor -1.5%.
`Cc1ccc(S(=O)(=O)/N=C2/NC(=O)/C(=C\c3ccco3)S2)cc1` gave TDP1 inh -4.0%, APEX1 inh -11.4%, BLM inh -4.6%, FEN1 inhibitor 4.0%, RECQ1 inh-1 inconclusive and RECQ1 inh-2 -19.9%.
For O=c1[nH]c(-[n+]2ccccc2)c(/C=N/N=C(\[O-])c2ccccc2)s1 the results were TDP1 inh -2.6%, APEX1 inh inconclusive, BLM inh -5.7%, FEN1 inhibitor -17.9% and RECQ1 inh-1 13.0%.
`C=CCC(O)(/C=C/c1ccccc1)c1ccccc1` (configuration not stated) gave TDP1 inh 0.0%, APEX1 inh 4.2%, BLM inh 0.2% and RECQ1 inh-1 -7.5%.
For COc1ccccc1-c1nn2c(-c3ccco3)nnc2s1 the results were APEX1 inh -9.3%, BLM inh -8.4%, FEN1 inhibitor -30.2% and RECQ1 inh-1 -16.8%.
`C#Cc1nc(Nc2cccc(Cl)c2)nc(NC2CCCC2)n1` gave TDP1 inh -2.1%.
For Cc1ccc(S(=O)(=O)/N=C2/C=C(Sc3ncn[nH]3)C(=O)c3ccccc32)cc1 the results were TDP1 inh 10.5%, APEX1 inh -10.6%, BLM inh 15.8µM*, FEN1 inhibitor 50.1µM*, RECQ1 inh-1 inconclusive and RECQ1 inh-2 inconclusive.
O=C(COC(=O)c1ccc(Cl)nc1)NCc1ccco1 was read as TDP1 inh -5.6%, APEX1 inh 21.6%, BLM inh -1.2%, FEN1 inhibitor 3.5% and RECQ1 inh-1 0.4%.
CC(=O)c1ccc2c3c(cccc13)CC2 was read as TDP1 inh 4.2%, APEX1 inh -0.8%, BLM inh -0.1%, FEN1 inhibitor 3.6% and RECQ1 inh-1 -2.0%.
For O=C(Cn1c(=O)n(Cc2ccc3c(c2)OCO3)c(=O)c2oc3ccccc3c21)Nc1ccccc1F the results were TDP1 inh 2.6%, BLM inh 0.8% and FEN1 inhibitor -3.6%.
`Cc1ccc(NC(=O)c2c3c(nc4ccccc24)CCC3)cc1S(=O)(=O)N(C)C` gave TDP1 inh -10.8%, APEX1 inh inconclusive, BLM inh -12.0%, FEN1 inhibitor -5.7%, RECQ1 inh-1 inconclusive and RECQ1 inh-2 inconclusive.
`Cc1cccc(C(=O)Nc2ccc(C(=O)/C=C/c3cccnc3)cc2)c1` gave TDP1 inh 2.3%, APEX1 inh 3.3%, BLM inh -14.8%, FEN1 inhibitor -15.2%, RECQ1 inh-1 1.12µM*, RECQ1 inh conf -7.8%[114 µM] and RECQ1 inh-2 inconclusive.
CCNc1ncc2nc(-c3ccc(OC)cc3)c(=O)n(CCc3ccccc3)c2n1 was read as APEX1 inh 11.8%, BLM inh 0.7% and RECQ1 inh-1 -11.8%.
